Hits are enriched below; roughly 14% of the tested compounds scored in any of these assays.
FBPA Giardia inh: qHTS Assay for Inhibitors of Fructose-1,6-bisphosphate Aldolase from Giardia Lamblia; hit rate 0.71% among 290,000; Potency, µM (doses to about 59.6 µM), without a hit: at the top dose activity, negative = inhibition, hits mostly inhibitors; purified Giardia FBPA; A8B2U2; further: potency means the concentration at half of the fitted maximal effect; nearly all actives have a fitted effect of over 55% in size
Target sequence (A8B2U2 whole entry, looked up): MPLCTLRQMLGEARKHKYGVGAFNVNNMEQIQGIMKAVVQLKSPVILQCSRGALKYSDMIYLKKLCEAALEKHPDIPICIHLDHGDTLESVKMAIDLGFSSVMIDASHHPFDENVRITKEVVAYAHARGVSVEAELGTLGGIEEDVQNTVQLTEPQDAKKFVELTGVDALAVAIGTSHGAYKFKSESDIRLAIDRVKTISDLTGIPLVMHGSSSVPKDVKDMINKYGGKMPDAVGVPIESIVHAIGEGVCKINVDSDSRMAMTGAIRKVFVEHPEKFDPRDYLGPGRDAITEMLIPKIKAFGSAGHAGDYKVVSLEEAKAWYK
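Giardia FBPA (40 nM reagent) was preincubated 10 min at RT with compound (up to 57.5 uM final), then substrate plus GAPDH/TPI/NAD/arsenate coupling system with diaphorase/resazurin was added; resorufin fluorescence (525/598 nm) was read after 20 min.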
Sm TGR block: qHTS Assay for the Inhibitors of Schistosoma Mansoni Peroxiredoxins. Schistosoma mansoni thioredoxin glutathione reductase (TGR), Q962Y6. purified TGR, DTNB reduction, TNB absorbance 405 nm. Potency, µM (doses to about 114 µM), for inactives: top-dose activity change, negative = inhibition, actives largely listed as inhibitors. hit rate 3% among 360,000. AID 485364, 2010; further: potency means the concentration at half of the fitted maximal effect; nearly all actives have a fitted effect of over 60% in size
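TGR 20 nM + NADPH 100 uM (dispensed conc.), cpd preinc 15 min RT; start with NADPH (500 uM addition) then DTNB (15 mM addition). Kinetic TNB absorbance, 405 nm filter. Four-parameter Hill fit across titration.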
Pf growth 96h: Primary qHTS for delayed death inhibitors of the malarial parasite plastid, 96 hour incubation; P. falciparum luciferase reporter growth, 96 h; Potency, µM (series often up to 28.7 µM), for inactives: top-dose activity change, negative = inhibition, most hits filed as inhibitors; hit rate 6.9% among 320,000; further: potency means the concentration at half of the fitted maximal effect
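Cell-based qHTS: luciferase-tagged P. falciparum in erythrocytes (2% hematocrit, 0.05% parasitemia final) incubated with compounds for 96 hours, 37 C, 5% CO2; luciferase detection reagent then added and luminescence measured.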
HCMV antiviral: qHTS Assay for inhibitors of the human cytomegalovirus (HCMV); HFF cells, HCMV-luciferase reporter, 72 h; hits give low values; activity change, negative = inhibition, % at 57.5 µM; hit rate 4.5% among 410,000; AID 1259415, 2018; in the data active means activity change below about -60%; inconclusive means no clear call, values can overlap the other calls; inactive means above about -39%
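Two-dose cell screen: HFF monolayers treated with compounds and infected with luciferase-expressing HCMV at 1 PFU/cell, 72 h at 37C, then lysed for luciferase measurement.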
Pf growth 48h: Primary qHTS for delayed death inhibitors of the malarial parasite plastid, 48 hour incubation; Potency, µM (series often up to 28.7 µM), without a hit: at the top dose activity change, negative = inhibition, usual class: inhibitors; hit rate 5.9% among 310,000; AID 504832, 2011; P. falciparum luciferase growth in erythrocytes, 48 h; further: potency means the concentration at half of the fitted maximal effect
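Here the parasites carry a stable luciferase gene and grow inside erythrocytes in Albumax-based RPMI medium with compound for one erythrocytic cycle. Activity is scored as loss of luminescent signal.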
* hit, by the source's call; i = inactive; u = inconclusive; x = no result given; [ ] = another dose, or the depositor's remark. Unless noted, the call rests on the fitted dose curve; in most records, active means well fitted curve in the direction sought with a large enough effect; inconclusive means small, poorly fitted or top-dose-only effect, or another doubt; inactive means no such curve, though single readings can be large; an effect the other way counts as inactive or inconclusive. On the % scale 0 is the no-effect control and ±100 the full control effect.

SMILES	FBPA Giardia inh	Sm TGR block	Pf growth 96h	HCMV antiviral	Pf growth 48h
CN1C(=O)[C@@](O)(c2cn(C)c3ccccc23)c2cc(Br)ccc21	x	x	x	-4	x
Cn1c(=O)c2c(SCC(=O)N3CCCC3)nc(CC(C)(C)C)nc2n(C)c1=O	x	-1%	13µM*	2	-20%
O=C1Nc2ccccc2N2CCCC12 (stereo not drawn)	-10%	u	u	x	u
COc1ccccc1NC(=O)N(Cc1ccco1)Cc1cc2c(C)ccc(C)c2[nH]c1=O	3%	32µM*	28%	36	u
COCCNC(=O)[C@@]1(Sc2ccc(OC)cc2)CC(=O)N[C@@H]1c1ccc(OC)cc1	x	x	x	-12	x
Cc1cc(-c2ccccc2)nc2cc(C(=O)NCc3ccco3)nn12	-1%	32µM*	-14%	20	18%
CC(=O)c1cc2c(cc1NS(=O)(=O)c1ccccc1)OCO2	-11%	-17%	13%	51	x
Cc1cc(C)n(-c2nc3ccccc3nc2N2CCN(S(=O)(=O)c3ccc4ccccc4c3)CC2)n1	1%	8%	5.2µM*	36	x
CN1CCN(C(=O)c2cc(COc3c(F)cccc3F)on2)CC1c1ccccc1 (stereo not drawn)	2%	4µM*	4.1µM*	24	-1%
COc1cc(NC(=O)c2cccs2)c(C(=O)OCC(=O)c2cc(C)n(-c3ccc(F)cc3)c2C)cc1OC	6%	-12%	2.6µM*	-22	94%
CN(c1cccc(NC(=O)c2ccc(N(C)S(=O)(=O)c3ccccc3)cc2)c1)S(C)(=O)=O	-10%	12%	19%	-72*	u
CCOc1ccc(NC(=O)CSc2ccc(-c3cccnc3)nn2)cc1	x	-3%	5.9µM*	39	-20%
Cc1ccc(S(=O)(=O)N2CCN(CC(=O)N/N=C/c3ccco3)CC2)cc1	2%	-22%	-15%	-25	-4%
Cc1ccc(C(NC(=O)N2CCCCC2)=C(Cl)Cl)cc1F	3%	-18%	2%	-80*	-11%
C=CCN(c1ccccc1)S(=O)(=O)c1cccc(C(=O)N(CC)CC(=O)Nc2c(F)cccc2F)c1	x	7%	-16%	7	u
COc1ccccc1CCn1cnc(-c2ccc(OC)c(OC)c2)c1C(C)C	x	x	x	-109*	x
CC1=C(C(N)=O)C(c2cccs2)NC(=O)N1 (stereo not drawn)	1%	-13%	58%	u	u
CC(=O)NC(CCS(C)(=O)=O)C(=O)Nc1cccc(C(C)=O)c1 (stereo not drawn)	-1%	45µM*	u	1	6%
Nc1cc(Cl)ccc1N1CCOCC1	-1%	52%	x	-29	13%
Cc1c(NC(=O)NC(=O)c2ccc(F)cc2)c(=O)n(-c2ccccc2)n1C	8%	8%	-26%	40	23%
COc1ccc(NC(=O)c2ccc(C)cc2)c[n+]1[O-]	11%	1%	42%	64	35%
Clc1ccc(CNc2cc(-c3ccccc3)nc3nncn23)cc1	x	-7%	x	-33	x
Cc1[nH]nc(-c2ccc(O)cc2O)c1-c1ccc(Cl)cc1	x	-6%	4%	-71*	39%
Cc1ccc(CSCC(=O)N(C)CC(=O)Nc2c(Cl)cccc2Cl)cc1	x	-3%	u	-12	10µM*
COCC(=O)N1CCC2(CCCN(c3ccc(-c4ccccc4)cc3)C2)CC1	-12%	x	x	x	x
SMILES	FBPA Giardia inh	Sm TGR block	Pf growth 96h	HCMV antiviral	Pf growth 48h
O=C(CCCN1C(=O)/C(=C/c2ccccc2Cl)SC1=S)Nc1cccnc1	x	7%	87%	u	u
O=C(NCCc1cccs1)C(c1ccccc1)c1ccccc1	2%	u	12µM*	6	-35%
COc1ccc(-c2cc(-c3ccccc3)[n+](C)c(-c3ccccc3)c2)cc1	4%	55%	u	-101*	u
COC(=O)C1=C(c2cccc(OC)c2OC)C[C@@H]2CC[C@H]1N2C(=O)NCc1ccc(F)cc1	x	x	x	7	x
O=C(COC(=O)c1ccccc1SCC(=O)N1CCCC1)NCc1ccc(F)cc1	x	x	x	-4	x
COc1cccc(/C=N/NC(=S)NC2CC3CCC2C3)c1OC (stereo not drawn)	-1%	-11%	4.7µM*	-28	6.6µM*
O=C(NC(=S)Nc1ccc(NC(=O)c2ccccc2)cc1)c1ccc(F)cc1	x	-8%	6.6µM*	u	6.6µM*
CN(C)CCCN1C(=O)c2cccc3c([N+](=O)[O-])ccc(c23)C1=O	-20%	28µM*	-17%	-25	-4%
Cc1ccc(-n2c(=O)[nH]c3c(C(N)=O)nc(CC(C)C)nc32)cc1	6%	1%	1.7µM*	-30	u
O=C(NC(=S)Nc1ccccc1N1CCCCC1)c1ccc(F)cc1Cl	x	-17%	u	7	12µM*
CCOC(=O)c1sc(NC(=O)CCN2C(=O)c3ccccc3C2=O)c(C(=O)OCC)c1C	3%	2%	13µM*	2	16%
NS(=O)(=O)c1ccc(NS(=O)(=O)c2ccc(NC(=O)C3CC3)cc2)cc1	x	u	148%	16	u
N#CC1c2ccccc2-c2ccccc2N1C(=O)c1ccccc1 (stereo not drawn)	x	x	x	-10	x
CCCCOC(=O)Cn1c(=O)c2c(nc3n2CCCCN3c2ccc(C)cc2)n(C)c1=O	4%	0%	-2%	-33	7.4µM*
CCOc1ccc(NS(=O)(=O)c2ccc3c(c2)CCN3C(=O)C2CCC2)cc1	-1%	-12%	6%	u	x
CSc1sc2ccccc2[n+]1CCCS(=O)(=O)[O-]	17%	-33%	63%	-23	7%
COc1ccc(Cc2nccc3cc(OC)c(OC)cc23)cc1OC	u	0%	u	-77*	u
CC[n+]1c(/C=C(/C)SC)sc2ccccc21	-4%	-15%	u	32	1.7µM*
Cc1c(N=N/C(C(=O)Nc2ccccc2)=C(/O)c2ccccc2)c(=O)n(-c2ccccc2)n1C	-6%	-15%	3.7µM*	u	u
COCCN(Cc1cc2cc(C)c(C)cc2nc1Cl)C(=O)Nc1ccccc1	-1%	-8%	20%	76	u
COc1ccc(CCCc2n[nH]c(=S)o2)cc1	-13%	0%	i	5	20%
COc1ccc(OC)c(-c2csc(N(CC3CCCO3)C(=O)C3CCCCC3)n2)c1 (stereo not drawn)	-9%	18%	-25%	-72*	2.9µM*
O=C(NC1CCCCC1)C(c1cccnc1)N(C(=O)c1csnn1)c1ccccc1 (stereo not drawn)	7%	-2%	2%	6	-8%
CCn1ncc(S(=O)(=O)Nc2cc(Cl)ccc2C)c1C	x	3%	u	u	29%
c1ccc(-c2nnc(CN3CCN(C(c4ccccc4)c4ccccc4)CC3)o2)cc1	-12%	23%	9.3µM*	11	-41%
COc1cc(C(=O)OC2CC[C@]3(C)C4CCC5[C@]6(O)CC(O)[C@]7(O)C(CN8CC(C)CCC8[C@]7(C)O)[C@]6(O)C[C@@]53O[C@]24O)cc(OC)c1OC (stereo partly drawn)	0%	x	x	x	x

Screening results deposited in PubChem by National Center for Advancing Translational Sciences (NCATS).
